Test systems include DU-145 prostate; K-562 leukemia; MALME-3M melanoma; MDA-MB-231 breast; RXF 393 renal; SF-268 CNS; SF-295 CNS; SF-539 CNS; UACC-257 melanoma; M14 melanoma; HCT-15 colon; HT29 colon; SNB-75 CNS; SNB-19 CNS; U251 CNS; PC-3 prostate; UACC-62 melanoma; LOX IMVI melanoma; SK-MEL-28 melanoma.
What all share (assay): NCI-60 one-dose screen, 48 h (100 = growth as untreated, 0 = no growth, -100 = all killed)
Conditions in all cases: 10 µM unless noted

SMILES strings stand for the structures. Compounds without any hit were thinned out: in the full panel of roughly 83,000, 20% have a hit.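 96-well plates, one dose, 48 hours. Percent growth reported; active if below 10.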 Values without a mark were called inactive. Activity calls are given as the source filed them.

These results are taken from PubChem BioAssay (NCI).

Turning to `C#CC(F)(F)[C@]1(O)CC[C@H]2[C@@H]3CCC4=CC(=O)CCC4=C3[C@@H](c3ccc(C4CC4)cc3)C[C@@]21C`, the growth in the test with DU-145 prostate is 30.3%; in the test on K-562 leukemia, 14.3%; in the test on MALME-3M melanoma it was -71.7% (active); in the test with MDA-MB-231 breast it was -10.3% (active); with RXF 393 renal it was 31.1%; with SF-268 CNS it was -60.5% (active). The growth was -59.6% (active) in the test with SF-295 CNS; -84.3% (active) in the test on SF-539 CNS; 77.8% in the test with UACC-257 melanoma; 62.2% in the test on M14 melanoma; 59.3% in the test on HCT-15 colon; -63.9% (active) in the test on HT29 colon. The growth was -15.9% (active) in the test with SNB-75 CNS; 46.1% with SNB-19 CNS; -32.2% (active) with U251 CNS; -53.8% (active) with PC-3 prostate; 26.7% in the test on UACC-62 melanoma; -84.6% (active) with LOX IMVI melanoma. For the same molecule, the growth in the test on SK-MEL-28 melanoma is 90.2%.
Turning to `O=C1/C(=C(/c2ccccc2)N2CCOCC2)Cc2ccccc21`, the growth was -42.4% (active) in the test with DU-145 prostate; 35.2% with K-562 leukemia; 9.61% (active) with MALME-3M melanoma; 8.95% (active) in the test on MDA-MB-231 breast; 42% in the test on RXF 393 renal; 11.3% in the test on SF-268 CNS. The growth in the test on SF-295 CNS was 75.8%; in the test with SF-539 CNS, -45.6% (active); in the test with UACC-257 melanoma, 65.4%; with M14 melanoma it was -34.7% (active); in the test with HCT-15 colon it was -25.9% (active); in the test on HT29 colon, 8.82% (active). The growth in the test on SNB-75 CNS is 50.3%; in the test with SNB-19 CNS, 78.1%; with U251 CNS, 9.15% (active); in the test with PC-3 prostate, 12.2%; in the test with UACC-62 melanoma it was 48.6%; with LOX IMVI melanoma, -58.3% (active). Further, in the test on SK-MEL-28 melanoma, the growth is -28.9% (active).
Take `COc1cc(/C=C/c2cc(/C=C/c3ccc(O)c(OC)c3)n(-c3c(C)cccc3C)c(=O)n2)ccc1O`: the growth with DU-145 prostate is 12.7%; with K-562 leukemia, 5.52% (active); in the test with MALME-3M melanoma, -14% (active); in the test on MDA-MB-231 breast it was 23.1%; in the test with RXF 393 renal, -32.1% (active); in the test with SF-268 CNS, 8.69% (active). Also, the growth in the test with SF-295 CNS was 8.43% (active); in the test on SF-539 CNS it was -23.5% (active); in the test with UACC-257 melanoma, -6.5% (active); with M14 melanoma it was 8.07% (active); in the test with HCT-15 colon, 8.19% (active); in the test on HT29 colon, -37.8% (active). Moreover, the growth in the test on SNB-75 CNS is -12.4% (active); with SNB-19 CNS it was 13.9%; in the test on U251 CNS it was 2.81% (active); with PC-3 prostate, -2.22% (active); in the test on UACC-62 melanoma, -11.3% (active); in the test on LOX IMVI melanoma, 0.0749% (active). In addition, in the test on SK-MEL-28 melanoma, the growth was 0.867% (active).
As to `COc1ccc(/C=C/c2nc(-c3n[nH]c(=O)n3-c3ccccc3)c3ccccc3n2)cc1`, the growth with DU-145 prostate was 102%; in the test with K-562 leukemia, 95.7%; with MALME-3M melanoma, 94.3%; in the test on MDA-MB-231 breast it was 94.5%; with RXF 393 renal it was 101%; in the test on SF-268 CNS it was 97.3%. Moreover, the growth was 99.6% in the test on SF-295 CNS; 101% in the test with SF-539 CNS; 106% with UACC-257 melanoma; 94.1% in the test with M14 melanoma; 93.8% in the test on HCT-15 colon; 101% in the test on HT29 colon. Also, the growth in the test with SNB-75 CNS was 81.7%; in the test on SNB-19 CNS, 96.7%; in the test on U251 CNS, 99.5%; in the test on PC-3 prostate, 95.9%; with UACC-62 melanoma it was 87.2%; in the test with LOX IMVI melanoma, 97.2%. In addition, in the test with SK-MEL-28 melanoma, the growth was 106%.
`CC[C@]1(O)C[C@@H]2CN(CCc3c([nH]c4ccccc34)[C@@](C(=O)OC)(c3cc4c(cc3OC)N(C)[C@H]3[C@@](O)(C(N)=O)[C@H](O)[C@]5(CC)[C@@H]6C[C@@H]6CN6CC[C@]43[C@@H]65)C2)C1`: the growth was 4.49% (active) in the test on DU-145 prostate; 11.8% in the test with K-562 leukemia; 85.5% with MALME-3M melanoma; 2.3% (active) in the test with MDA-MB-231 breast; 60.4% with RXF 393 renal; 30.8% with SF-268 CNS. Besides, the growth was 15.8% with SF-295 CNS; 7.92% (active) with SF-539 CNS; 53.6% in the test with UACC-257 melanoma; 1.22% (active) in the test with M14 melanoma; 11.9% in the test with HCT-15 colon; 2.2% (active) in the test on HT29 colon. Also, the growth was 50.8% in the test on SNB-75 CNS; 30.9% with SNB-19 CNS; 10.7% in the test on U251 CNS; 20.7% in the test with PC-3 prostate; 35.7% with UACC-62 melanoma; 18.3% in the test on LOX IMVI melanoma. Also, the growth in the test on SK-MEL-28 melanoma was 68.1%.
Take `CNc1ccc(-c2cc(=O)oc3ccc(Cl)cc23)cc1`: the growth in the test with DU-145 prostate is 18%; with K-562 leukemia, 11%; in the test with MALME-3M melanoma it was 110%; with MDA-MB-231 breast, 16.2%; in the test with RXF 393 renal it was 43.1%; with SF-268 CNS it was 27.6%. The growth was 18.1% in the test on SF-295 CNS; -2.97% (active) in the test with SF-539 CNS; 38% with UACC-257 melanoma; 25.4% in the test with M14 melanoma; 14.9% in the test on HCT-15 colon; -2.77% (active) in the test with HT29 colon. The growth is 40.9% in the test with SNB-75 CNS; 22.7% in the test with SNB-19 CNS; 8.91% (active) in the test on U251 CNS; 12.8% with PC-3 prostate; 31.7% in the test with UACC-62 melanoma; 24.1% with LOX IMVI melanoma. For the same molecule, in the test with SK-MEL-28 melanoma, the growth was 58.5%.
As to `Cc1nn(-c2cc(=O)[nH]c3ccccc23)c(N)c1C#N`, the growth was 107% with DU-145 prostate; 105% in the test with K-562 leukemia; 108% in the test with MALME-3M melanoma; 103% with MDA-MB-231 breast; 112% in the test with RXF 393 renal; 97.7% in the test with SF-268 CNS. The growth with SF-295 CNS was 100%; in the test with SF-539 CNS it was 95%; in the test with UACC-257 melanoma it was 110%; with M14 melanoma, 106%; with HCT-15 colon, 106%; with HT29 colon, 107%. The growth was 82.4% with SNB-75 CNS; 102% in the test with SNB-19 CNS; 99% with U251 CNS; 96% with PC-3 prostate; 99.2% in the test with UACC-62 melanoma; 98.4% with LOX IMVI melanoma. For the same molecule, the growth in the test on SK-MEL-28 melanoma was 109%.
Take `C=C1C(=O)O[C@H]2[C@H]1CC/C(COC(=O)c1cc3cc(OC)ccc3[nH]1)=C\CC[C@@]1(C)O[C@@H]21`: the growth in the test with DU-145 prostate is -94.4% (active); with K-562 leukemia it was 0.302% (active); in the test on MALME-3M melanoma, -85.3% (active); with MDA-MB-231 breast it was -71.6% (active); in the test with RXF 393 renal, -95.1% (active); in the test on SF-268 CNS, -82.8% (active). Also, the growth is 47.5% with SF-295 CNS; -93.4% (active) with SF-539 CNS; -89.6% (active) in the test with UACC-257 melanoma; -52.9% (active) in the test on M14 melanoma; -43.5% (active) in the test on HCT-15 colon; -83.4% (active) with HT29 colon. For the same molecule, the growth was -68.5% (active) with SNB-75 CNS; -64.3% (active) in the test with SNB-19 CNS; -97.7% (active) in the test on U251 CNS; -71.5% (active) in the test with PC-3 prostate; -90.6% (active) in the test on UACC-62 melanoma; -91% (active) in the test on LOX IMVI melanoma. In addition, the growth in the test with SK-MEL-28 melanoma was -80.8% (active).
